Laboratory results from PubChem BioAssay AID1508625 (Wald Lab, School of Medicine, Case Western Reserve …, 2021).

Assay: enhancers of NK cell killing of ovarian tumor cells, primary screen, imaging, OVCAR3, primary NK cells, calcein-AM imaging (AID 1508625);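 also: compound given to NK cells 16 h before adding targets at 1.5 to 1 ratio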
Settings: OVCAR3 lysis by primary NK cells, at 5 µM; z-score: measured here: robust Z-score, single-point normalisation

| SMILES | corrected activity, negative = more killing [%] | z-score |
| --- | --- | --- |
| O=c1c2ccccc2nc(-c2ccco2)n1-c1ccc(Cl)cc1 | -0.835 | -0.329 |
| CCCC12CN3CCN(CC(C3)C1O)C2 (configuration not stated) | 0.145 | 0.0449 |
| O=S1(=O)CC2(N3CCOCC3)CCCCC21 (configuration not stated) | -5.53 | -1.76 |
| CCOC(=O)CN1C(=O)NC2(CCN(C)CC2)C1=O | -3.8 | -1.02 |
| CC12CN3CN(C1)CC(C)(C3)C2=NN | -6.15 | -2.42 |
| Cc1cnc2cccc[n+]2c1C | 0.645 | 0.254 |
| CCCCCn1c(=O)c(C(=O)Nc2cccc(OC)c2)c(O)c2ccccc21 | -0.341 | -0.108 |
| COc1ccccc1CC(C)NC1CCCc2c1[nH]c1ccc([N+](=O)[O-])cc21 (configuration not stated) | 2.84 | 1.24 |
| CCC(C)N1CCN(Cc2cccc(Cl)c2)CC1 (configuration not stated) | -0.307 | -0.137 |
| O=[N+]([O-])c1ccccc1CNCCc1cccc(F)c1 | -3.35 | -1.06 |
| O=c1cccc2n1C[C@H]1C[C@@H]2CN(Cc2ccccc2F)C1 | -2.76 | -1.43 |
| COc1cccc(CCNCc2ccc(C)cc2C)c1 | -4.05 | -1.29 |
| CCOP(=S)(OCC)SCC(=O)c1c(O)cc(C)oc1=O | -2.68 | -1.01 |
| C=CCON=C(CCC)C1C(=O)CC(C)(C)C(C(=O)OC)C1=O (configuration not stated) | -4.48 | -1.77 |
| O=[N+]([O-])c1ccc(NCCc2ccccc2)c2ncccc12 | 1.61 | 0.498 |
| CC(Cc1ccccc1F)NC1CCCc2c1[nH]c1ccc([N+](=O)[O-])cc21 (configuration not stated) | -1.36 | -0.594 |
| Cc1ccc(OCC(=O)N2CCN(C3CCCCC3)CC2)cc1 | -3.64 | -1.62 |
| COc1ccc(C2(CN)CCCC2)cc1OC | -1.26 | -0.675 |
| CCN(CC)CCCn1c(=S)[nH]c2cc(Cl)ccc2c1=O | -4.51 | -1.2 |
| FC(F)(F)c1ccc(CNCCc2ccc3c(c2)OCO3)cc1 | -3.37 | -1.07 |
| CCOc1cccc(C(O)CNC)c1 (configuration not stated) | 0.0567 | 0.0176 |
